# A selection: hits, their analogues and other compounds. The true share with any hit is near 2%.
# Mot1-301 SUMO – inhibitors of SUMOylation pathway: yeast Mot1-301 growth rescue. S. cerevisiae Mot1-301 growth rescue, ATP luminescence, 38.5C; percent above DMSO median, 100 means doubled. AID 2716. growth rescue, % at 18.8 µM. 1% of 320,000 active;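 active means every valid replicate shows activation above 250% relative to neutral control wells; inactive means the rest, any valid replicate at or below 250%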;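 further: OY570 slx delta 5 strain wells were the positive control but not used for scaling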
# MsrA act – bovine methionine sulfoxide reductase A activation. purified bovine MsrA, absorbance read-out. activation, % at 10.6 µM. 0.3% of 360,000 active. AID 602163; in the data active means activation above about 7.5%;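 further: 0% = vehicle and 100% = reference activator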
# PKA-R1A act – activators of PKA-R1A complex. P00514+P68181. 0.083% of 340,000 active. PKA-R1A dissociation, Cy5-IP20 fluorescence polarization; scaled: DMSO 0%, 113 µM cGMP 100%. activation, % at 11.4 µM;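 active means percent activation above the mean of all tested compounds plus 3 SD, cut at about 19% in these data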;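 further: higher means more PKAc released from R1A so a rise in polarization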
# MsrA inhibitor – inhibitors of bovine MsrA. purified bovine MsrA, absorbance read-out. inhibition, % at 15.5 µM. 0.75% of 360,000 active. AID 651718; in the data active means inhibition above about 4.5%;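 further: 0% = vehicle wells with enzyme and 100% = reference inhibitor wells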
# PKA-R2B act – PKA-R2B complex activation. P22694+P31323. activation, % at 11.4 µM. 0.079% of 340,000 active. PKA-R2B holoenzyme dissociation, Cy5-IP20 fluorescence polarization; R2B truncated from residue 108, S112A mutant; 0% DMSO only, 100% 113 µM cGMP. AID 504700;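 active means activation above a cutoff set at the mean over all compounds plus 3 SD, cut at about 18% in these data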;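 further: higher means more holoenzyme dissociation and a rise in polarization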
# Target sequence (P31323 whole entry, looked up, other chains not shown, the tested form may be a part): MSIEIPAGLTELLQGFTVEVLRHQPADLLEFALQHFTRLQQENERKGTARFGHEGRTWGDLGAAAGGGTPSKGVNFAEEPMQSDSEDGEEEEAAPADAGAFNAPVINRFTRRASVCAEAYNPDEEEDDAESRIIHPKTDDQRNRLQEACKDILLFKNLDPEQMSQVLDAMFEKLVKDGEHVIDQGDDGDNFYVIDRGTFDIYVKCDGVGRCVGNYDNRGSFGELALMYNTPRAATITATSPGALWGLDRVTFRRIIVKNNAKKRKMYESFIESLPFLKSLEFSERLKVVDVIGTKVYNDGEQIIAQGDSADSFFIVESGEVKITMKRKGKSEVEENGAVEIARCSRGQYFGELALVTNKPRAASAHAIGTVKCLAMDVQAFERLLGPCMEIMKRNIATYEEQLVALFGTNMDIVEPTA
# * = called active by the depositor; . = no result given; + = active, no number; ! = not confirmed by another sample.
SMILES,Mot1-301 SUMO,MsrA act,PKA-R1A act,MsrA inhibitor,PKA-R2B act
O=C(O)c1c2c(nc3ccccc13)CCCCC2,-10,-3,-7,-1,-1
C=CCN1N=C(/C=C/c2ccc(C)cc2)CCC1=O,-18,-9,-2,4.6*,-20
Oc1c(Br)cc(Br)cc1CNc1ccccn1,288*,-5,-21,0,-7
O=C(Nc1cccc(F)c1)c1ccc2c(c1)OCCO2,479*,1,1,0,6
CSc1ccc(C(=O)NCC2CCN(C(=O)C(=O)c3cc4ccccc4o3)CC2)cc1,.,.,.,2,.
CCN(c1ccc(OC)cc1)S(=O)(=O)c1nnc(NC(=O)c2ccco2)s1,-19,1,-5,4.6*,-5
C[C@@H]1CCCCO[C@@H](CN(C)C(=O)NC2CCCCC2)[C@@H](C)CN([C@H](C)CO)C(=O)c2cc(N(C)C)ccc2O1,.,.,.,0,.
O=C(O)C1C2CCC(O2)C1C(=O)Nc1cccc(Cl)c1 (stereo unspecified),93,-5,1,0,-4
O=P(Cc1nnco1)(c1ccccc1)c1ccccc1,340*,-3,-16,-1,6
O=C(CNc1cccc2ccccc12)N/N=C/C=C/c1ccco1,-8,-5,-7,4.6*,6
NC(=O)[C@@H]1CCCN1C(=O)[C@H]1O[C@@H](n2ccc(N)nc2=O)[C@H](O)[C@@H]1O,.,.,.,1,.
C/C(=N\Nc1ccc(S(=O)(=O)N2CCCCC2)cn1)c1ccc(O)cc1,-5,-6,-1,2,-5
Cc1cc2nc(N)sc2cc1[N+](=O)[O-],-2,-2,-5,5.2*,3
CCOC(=O)N[C@@H](Cc1cccnc1)C(=O)N1CCC[C@H]1C(=O)NCCc1ccccc1Cl,.,.,.,0,.
C=CCn1cccc(C(=O)Nc2cc(OC)ccc2OC)c1=O,16,-4,3,4.7*,-12
Cc1cc(C(=O)NNc2ccc(F)cc2F)no1,538*,-9,-1,-1,-8
Cc1ccc(Cl)cc1-n1ncc2c(NNC(=O)c3ccco3)ncnc21,348*,5,2,1,2
CCCCCCC12C(=Cc3cc4c(cc31)OCCO4)c1cc(OC)c(OC)cc1C(CC(=O)NCc1ccccc1)N2C(=O)OC (stereo unspecified),.,.,.,0,.
COc1ccc(/C=C/C(=O)c2ccc[nH]2)c(OC)c1OC,12,-2,-11,4.6*,-17
Cc1cc(/C=C(\C#N)C(=O)O)c(C)n1CCC(C)C,-22,-5,3,4,-5
CCCn1nc(C(=O)NNC(=O)c2cccc(S(=O)(=O)NC(C)C)c2)c2ccccc2c1=O,2,-5,-14,0,11
CCCC1COC(Cn2cncn2)(c2ccc(C)cc2)O1 (stereo unspecified),281*,-1,-1,0,-7
CCCc1ccc(C(=O)NNc2ccc(F)cc2)cc1,289*,-4,1,-1,1
C[C@]12Cc3ccccc3C1CC1=N[C@@H](c3ccc(C(F)(F)F)cc3)O[C@@]13C[C@@H]2C(=O)N3Cc1ccncc1 (stereo partly specified),.,.,.,0,.
O=C(NS(=O)(=O)c1cccc(F)c1)[C@H]1O[C@@H](n2ccc(=O)[nH]c2=O)[C@H](O)[C@@H]1O,.,.,.,-1,.
SMILES,Mot1-301 SUMO,MsrA act,PKA-R1A act,MsrA inhibitor,PKA-R2B act
O=C1CC2(CCN(C(=O)COc3ccccc3F)CC2)Oc2ccccc21,602*,-1,-2,0,0
CCCCn1c(N)c(N(CCOC)C(=O)c2ccc(S(=O)(=O)N3CCCCC3)cc2)c(=O)[nH]c1=O,-23,-2,-7,1,-1
CC(C)Sc1nc(C(F)(F)F)cc(=O)n1-c1ccccc1,2,14*,-5,0,-3
COc1ccccc1N1CCN(C(=O)c2sc3nc(C)nc(N4CCN(c5ccccn5)CC4)c3c2C)CC1,-18,-9,-1,-1,-17
CC[n+]1c(/C=C/N(C)c2ccccc2)oc2ccccc21,-3,-9,-16,4.7*,10
N#Cc1ccccc1OCC(=O)OCCCOC(=O)COc1ccccc1C#N,300*,-5,-2,0,7
Cc1ccc(NC(=O)OCCN(C)C(=O)Nc2ccc(C)cc2C)c(C)c1,.,.,.,1,.
O=C(NCc1ccccc1)C(c1ccco1)N1CCN(c2ccccc2F)CC1 (stereo unspecified),.,.,.,-1,.
COc1ccc(N2C(=O)c3[nH]nc(-c4ccccc4)c3C2c2ccc(Br)cc2)cc1 (stereo unspecified),.,.,.,0,.
CC(c1nc2ccccc2[nH]1)n1c(=O)c(-c2ccco2)nc2ccccc21 (stereo unspecified),.,.,.,1,.

# Compound activity from PubChem BioAssay.
